In all, about 420,000 compounds went through this assay and about 64,000 (15%) were called active. Roughly 27% stayed inconclusive and do not appear here. Calls follow the shape of the dose curve; as a rule, active = well fitted inhibition curve with a large enough effect; inconclusive = small, poorly fitted or top-dose-only effect; inactive = flat fitted curve, though single readings scatter. A selection follows. A call without a number means that no potency is given here.
Test: qHTS for Inhibitors of human tyrosyl-DNA phosphodiesterase 1 (TDP1): qHTS in cells in absence of CPT; also: nearly all actives have a fitted effect of over 55% in size
Details: DT40 Tdp1-/- hTDP1 cells, no CPT, ATP luminescence, 48 h; activity change, negative = growth inhibition: at 46.2 µM (top of the series)
How it was run: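 Camptothecin absent (DMSO only). Human TDP1-complemented DT40 knockout cells, 400 cells/well, 37 °C for minimum 48 hr; ATP measured via CellTiter-Glo, 30 min dark incubation, luminescence.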
Potency is read from the fitted curve at half-maximal effect.

Row | Compound | Potency
1 | COc1ccc(CN2C[C@H]3CON(C)[C@H]3C[C@H]2c2ccc(-c3cccc(F)c3)cc2)cc1 | 16.4 µM (active)
2 | Cc1ccccc1NC(=O)Cn1c(=O)n(Cc2ccco2)c(=O)c2ccc(C(=O)NC3CCCC3)cc21 | inactive
3 | CC1Cn2c(nnc2-c2cccs2)S1 (stereo not given) | inactive
4 | C=C1CCN([C@H](C(=O)NCc2cc(OC)c(OC)c(OC)c2)C(C)C)S(=O)(=O)c2ccccc21 | inactive
5 | CCc1ccc(OCCCn2c(CCCNC(=O)C3CCCCC3)nc3ccccc32)cc1 | 4.47 µM (active)
6 | O=C(c1ccc(CSc2ccccc2)cc1)N1CCCCCC1 | inactive
7 | Cc1ccc(CN2CCCn3nc(C(=O)NCc4ccccc4Cl)cc3C2=O)cc1 | 25.9 µM (active)
8 | CCOc1ccc(OCC)c(NC(=O)CCS(=O)(=O)c2ccc(C)cc2)c1 | inactive
9 | Cc1cc(C)c2c(NC(=O)C3CC3)nn(C)c2n1 | inactive
10 | CNC(=O)CN1C(=O)c2cccnc2Sc2ccccc21 | inactive
11 | COCC(C)N=CC1=C(O)CC(C)(C)CC1=O (stereo not given) | inactive
12 | CCOC(=O)N1CCN(C(=O)c2ccccc2N(Cc2ccccc2)S(=O)(=O)c2ccc(OC)cc2)CC1 | 3.26 µM (active)
13 | CNC(=S)N1N=C(c2ccccc2)CC1c1ccc(Br)cc1 (stereo not given) | inactive
14 | CC12CN3CCN(CC(C3)/C1=N\NC(=O)c1ccccc1N)C2 | inactive
15 | COc1ccc(OC)c(CN2C(=O)CCC2(C)C(=O)NC2CCCCCC2)c1 (stereo not given) | inactive
16 | C[n+]1ccc(C(=O)NCc2ccccc2)cc1 | inactive
17 | CC(C)Cc1cc(C(=O)NCCc2ccccc2)no1 | inactive
18 | Cc1ccc2nc(NC(=O)C3CCN(S(=O)(=O)c4ccc5c(c4)oc(=O)n5C)CC3)sc2c1 | 14.6 µM (active)
19 | CCCC1NC(=O)NC(C)=C1C(=O)OCC (stereo not given) | inactive
20 | CC(=O)Nc1ccc(OCC(O)CN2CCN(c3ccccc3Cl)CC2)cc1 (stereo not given) | inactive
21 | NC1=C([N+](=O)[O-])C(c2ccccc2)C2=C(CCCC2=O)O1 (stereo not given) | inactive
22 | C=CCOc1ccc(Cl)cc1CNCCCN1CCOCC1 | inactive
23 | Cn1c(=S)sc2ccc3ccccc3c21 | inactive
24 | Cn1cnc2c1c(=O)n(Cc1ccccc1C#N)c(=O)n2C | inactive
25 | CCOc1ccc(NC(=O)C2CC(=O)N=C(N)S2)cc1 (stereo not given) | inactive

Row | Compound | Potency
26 | COCCNC(=O)Cn1cc2c(n1)CCCCC2 | inactive
27 | CCOc1ccc(S(=O)(=O)Nc2ccc(S(=O)(=O)Nc3cc(OC)ccc3OC)cc2)cc1 | inactive
28 | O=C(Nc1ccc(C(=O)O)c(O)c1)c1ccccc1 | inactive
29 | CN(C(=O)COc1nnc(-c2cccs2)c(-c2cccs2)n1)c1ccccc1 | 18.4 µM (active)
30 | Cc1ccc(C(=O)NC(=S)Nc2ccccc2C)cc1 | inactive
31 | c1ccc(-c2cc(-c3nnc4sc(-c5ccccn5)nn34)[nH]n2)cc1 | 13 µM (active)
32 | O=C(CC[C@H]1O[C@@H](n2ccc(=O)[nH]c2=O)[C@H](O)[C@@H]1O)N[C@H](Cc1ccccc1)C(=O)NCCCN1CCCC1=O | inactive
33 | Cc1ccc(-c2cc(-c3coc4ccccc4c3=O)c3c(n2)-c2cc(Cl)ccc2OC3)cc1 | inactive
34 | CCCn1nc(C(=O)NNC(=O)CSCC(=O)Nc2cc(C)on2)c2ccccc2c1=O | inactive
35 | O=S(=O)(NCc1ccco1)c1cnc(Cl)c(Cl)c1 | inactive
36 | CC(C)c1ccc(OCC(O)CN2CCN(c3ccccn3)CC2)cc1 (stereo not given) | 10.3 µM (active)
37 | CCn1c(=O)cc(SCC(=O)NCc2ccc3c(c2)OCO3)c2ccccc21 | inactive
38 | CCCC(=O)Nc1cccc(-c2cn3ccsc3n2)c1 | inactive
39 | O=C(COC(=O)CNS(=O)(=O)c1ccccc1)NC12CC3CC(CC(C3)C1)C2 | inactive
40 | O=C(CSc1oc(-c2ccccc2)nc1S(=O)(=O)c1ccc(Br)cc1)NC1CCCCC1 | inactive
41 | COc1ccccc1CNc1nccn(-c2ccc(F)cc2)c1=O | inactive
42 | O=C(CO/N=C/c1ccccc1OC(F)F)NC1CCCC1 | inactive
43 | COc1ccc(NC(=O)CSc2nnc(C3CC3)n2C)cc1S(=O)(=O)N1CCCCC1 | inactive
44 | CCCCCCC(=O)Nc1nc(C)c(-c2csc(Nc3cccc(OC)c3)n2)s1 | 16.4 µM (active)
45 | CCc1ccc(N2CC(O)=C(c3nc4ccccc4c(=O)[nH]3)C2=N)cc1 | 14.6 µM (active)
46 | Clc1ccc2nc(-c3ccccc3)nc(C(Cl)Cl)c2c1 | 0.366 µM (active)
47 | Cc1c(C(=O)NCc2ccccc2)cnn1-c1ccccc1 | inactive
48 | O=C(Nc1ncc2c(n1)-c1ccccc1OC2)c1ccc(Cl)cc1 | inactive
49 | O=C(O)CSCc1ccc(C(=O)O)o1 | inactive
50 | COc1cc(CC(=O)N2CCC(n3nccc3NC(=O)C3CC3)CC2)cc(OC)c1OC | inactive

Row | Compound | Potency
51 | CCCCCC1CC(COc2ccccc2)OC1=O (stereo not given) | inactive
52 | CCOc1ccc(S(=O)(=O)NCC2CCCO2)cc1 (stereo not given) | inactive
53 | COc1ccc(NC(=O)NNC(=O)COc2cc(C)c(Cl)c(C)c2)c(OC)c1 | inactive
54 | Cc1ccccc1-c1nc(N(C)Cc2ccco2)c2ccccc2n1 | inactive
55 | O=C(NCc1cccc(Cl)c1)C1=CC=CN2CCS(=O)(=O)N=C12 | inactive
56 | COc1ccc(Nc2ncnc3ccc(Br)cc23)c(OC)c1 | inactive
57 | CSCCC(NC(=O)c1ccccc1)C(=O)N1CCN(Cc2ccc(Cl)cc2)CC1 (stereo not given) | 10.3 µM (active)
58 | CC1(C(=O)NS(=O)(=O)c2ccc(Cl)cc2)CCN1C(=O)CC1CCCC1 (stereo not given) | inactive
59 | CC(C)(C)C(=O)/C(C#N)=C/c1ccc(O)cc1 | inactive
60 | CC(C)CC(=O)N1CCN(Cc2ccccc2Br)CC1 | inactive
61 | O=S(=O)(N1CCOCC1)N1CCN(c2ccccc2F)CC1 | inactive
62 | CC(=O)NC(Cc1c[nH]c2ccccc12)C(=O)O (stereo not given) | inactive
63 | Cc1ccc(Cl)cc1NC(=O)COC(=O)C1CCCCC1 | inactive
64 | CCCNC(=S)NC1CC2CCCC(C1)N2CC(C)C (stereo not given) | inactive
65 | COc1ccc(/C=C(\NC(=O)c2ccc(OCC(C)C)cc2)C(=O)OCc2ccco2)cc1 | 16.4 µM (active)
66 | CS(=O)(=O)Nc1ccc(C(=O)N2CCCC2)cc1 | inactive
67 | Cc1ccc(S(=O)(=O)N2CCOCC2)cc1NC(=O)c1ccncc1 | inactive
68 | S=c1[nH]nc(-c2ccccc2)n1/N=C/c1c[nH]c2ccccc12 | 6.51 µM (active)
69 | FC(F)Oc1ccccc1C1CC(c2ccc(Br)s2)Nc2ncnn21 (stereo not given) | 16.4 µM (active)
70 | COc1ccc(NC(=O)C2CCCN(S(=O)(=O)c3cccc4cccnc34)C2)cc1 (stereo not given) | inactive
71 | CC1CC(C)CN(C/C=C/c2ccccc2[N+](=O)[O-])C1 (stereo not given) | inactive
72 | C=CCSC1=C(C#N)C(c2cc(Br)c(O)c(OC)c2)CC(=O)N1 (stereo not given) | inactive
73 | CN(C(=O)CC1C(=O)NCCN1Cc1ccc(F)cc1Cl)C1CCCCC1 (stereo not given) | inactive
74 | COc1ccccc1CC(=O)NCCc1c[nH]c2ccccc12 | inactive
75 | CCCCn1nc(C(=O)N2CCc3ccccc32)c2ccccc2c1=O | 16.4 µM (active)

Row | Compound | Potency
76 | Cc1ccc(SCCC(=O)OCC(=O)Nc2ncc(Cl)cc2Cl)cc1 | inactive
77 | Cc1cnc(CNc2cc(-c3c(C)noc3C)ncn2)cn1 | inactive
78 | CCCn1cc(SCC(N)=O)c2ccccc21 | inactive
79 | COc1ccc(NC(=O)N2CC3(CCN(C(=O)c4cccn4C)CC3)C2)cc1 | inactive
80 | Cc1ccc(OCCNC(=O)CNC(=O)c2ccc(C)c(C)c2)cc1 | inactive
81 | COc1ccc(/C=C2\CCc3ccccc3C2=O)c(OC)c1OC | 20.6 µM (active)
82 | Cc1ccc2c(c1)N(C(=O)Nc1ccc(Br)cc1F)CCO2 | inactive
83 | CCN(C(=O)Cn1c(=O)nc(-c2ccccc2)c2cc(Cl)ccc21)c1cccc(C)c1 | inactive
84 | COc1cccc(CNS(=O)(=O)c2cc3c(cc2C)n(C)c(=O)c(=O)n3C)c1 | inactive
85 | Cc1cc(OCC(=O)Nc2c(C)n(C)n(-c3ccccc3)c2=O)ccc1[N+](=O)[O-] | inactive
86 | CCc1nc(SCC(=O)NNC(=O)c2ccc(C)cc2)c2ccccc2n1 | inactive
87 | CCCCC(=O)N1CC2(C)CN(C(=O)CCCC)CC(C)(C1)C2=O | inactive
88 | CCC(Cc1ccccc1)NC(=O)C1CCCCC1 (stereo not given) | inactive
89 | Cc1ccc(S(=O)(=O)/N=S(\C)C(C)C)cc1 (stereo not given) | inactive
90 | CC(C)(C)c1cc[n+](-c2[nH]c(=O)sc2/C=N/N=C(\[O-])c2ccccc2)cc1 | inactive
91 | Cc1cccc(NC(=O)C2CCCN(C(=O)NCc3ccccc3)C2)c1C (stereo not given) | inactive
92 | CCOC(=O)c1sc2nc(CSCC(=O)OCc3ccc(C(=O)OC)o3)[nH]c(=O)c2c1C | inactive
93 | CCO/C([O-])=N/c1c[n+](N2CCOCC2)no1 | inactive
94 | CCn1c(CNC(=O)c2cc(OC)c(OC)c(OC)c2)cc2cc(C)ccc21 | 13 µM (active)
95 | CCCn1c(=S)[nH]c2ccc(C(F)(F)F)cc21 | inactive
96 | O=C(CN1CCCCC1)Nc1ccccc1Cl | inactive
97 | Cc1ccc(S(=O)(=O)N(C)CC(=O)OCC(=O)Nc2ccccc2)cc1 | inactive
98 | Cc1ccc(C)c(Cn2nnc3c(=O)[nH]c(C(=O)Nc4ccc(F)cc4)nc32)c1 | 16.4 µM (active)
99 | Cc1nc(SCC(=O)Nc2cc(C)on2)c2c3c(sc2n1)CCCC3 | inactive
100 | Cc1ccc(-c2nn(-c3ccccc3)cc2CN(Cc2ccccc2)C(=O)CCC(=O)O)o1 | inactive
